# According to PubChem BioAssay AID1159580 (chemical genetic matrix, 2015):
# The campaign covered roughly 5,500 compounds. About 2,000 (36%) were called active. Inconclusive results (about 18%) are left out. Some of the results follow. A number with no mark means an inactive call. No stated cut-off is given here; in the data, active means normalized growth mostly below about 0.91 (no sharp cut-off); inconclusive means no clear call, values can overlap the other calls; inactive means mostly above about 0.92.
# Test: chemical genetic growth profiling, strain panel (AID 1159580);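 further: tested at 20 µM; growth read once vehicle control cultures reached saturation at 30 °C; 1 = growth at the plate median or of vehicle wells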
# Settings: growth OD
# [1] = S. cerevisiae deletion strains, locus YDL101C, strain DUN1, stronger effect = lower value
# [2] = S. cerevisiae deletion strains, locus YHR030C, strain SLT2, stronger effect = lower value
# [3] = S. cerevisiae deletion strains, locus YJR075W, strain HOC1, stronger effect = lower value
# [4] = S. cerevisiae deletion strains, locus YMR263W, strain SAP30, stronger effect = lower value
# [5] = S. cerevisiae deletion strains, locus YMR307W, strain GAS1, stronger effect = lower value
# [6] = S. cerevisiae deletion strains, locus YNL153C, strain GIM3, stronger effect = lower value
# [7] = S. cerevisiae deletion strains, locus YPL241C, strain CIN2, stronger effect = lower value
compound,measurement,setting,value
Cn1c(CSCCOc2ccccc2)nnc1SCc1ccc(Cl)cc1Cl,normalized growth,"S. cerevisiae deletion strains, locus YAR019C, strain CDC15, stronger effect = lower value",0.985
same,normalized growth,"S. cerevisiae deletion strains, locus YBL105C, strain PKC1, stronger effect = lower value",0.982
same,normalized growth,"S. cerevisiae deletion strains, locus YBR135W, strain CKS1, stronger effect = lower value",0.98
same,normalized growth,"S. cerevisiae deletion strains, locus YBR136W, strain MEC1, stronger effect = lower value",0.98
same,normalized growth,"S. cerevisiae deletion strains, locus YBR160W, strain CDC28, stronger effect = lower value",0.98
same,normalized growth,"S. cerevisiae deletion strains, locus YDL017W, strain CDC7, stronger effect = lower value",0.986
same,normalized growth,"S. cerevisiae deletion strains, locus YDL028C, strain MPS1, stronger effect = lower value",0.992
same,normalized growth,[1],0.995
same,normalized growth,"S. cerevisiae deletion strains, locus YDL108W, strain KIN28, stronger effect = lower value",0.986
same,normalized growth,"S. cerevisiae deletion strains, locus YDL132W, strain cdc53, stronger effect = lower value",0.968
same,normalized growth,"S. cerevisiae deletion strains, locus YDL214C, strain PRR2, stronger effect = lower value",0.984
same,normalized growth,"S. cerevisiae deletion strains, locus YDR052C, strain DBF4, stronger effect = lower value",0.982
same,normalized growth,"S. cerevisiae deletion strains, locus YDR054C, strain cdc34, stronger effect = lower value",0.985
same,normalized growth,"S. cerevisiae deletion strains, locus YDR226W, strain ADK1, stronger effect = lower value",0.971
same,normalized growth,"S. cerevisiae deletion strains, locus YDR477W, strain SNF1, stronger effect = lower value",1.02
same,normalized growth,"S. cerevisiae deletion strains, locus YER123W, strain YCK3, stronger effect = lower value",0.98
same,normalized growth,"S. cerevisiae deletion strains, locus YER133W, strain GLC7, stronger effect = lower value",1
same,normalized growth,"S. cerevisiae deletion strains, locus YFL009W, strain cdc4, stronger effect = lower value",0.983
same,normalized growth,"S. cerevisiae deletion strains, locus YFL029C, strain CAK1, stronger effect = lower value",0.99
same,normalized growth,"S. cerevisiae deletion strains, locus YFR003C, strain YPI1, stronger effect = lower value",0.987
same,normalized growth,"S. cerevisiae deletion strains, locus YFR019W, strain FAB1, stronger effect = lower value",0.946
same,normalized growth,"S. cerevisiae deletion strains, locus YFR028C, strain CDC14, stronger effect = lower value",0.989
same,normalized growth,"S. cerevisiae deletion strains, locus YGR040W, strain KSS1, stronger effect = lower value",1.01
same,normalized growth,"S. cerevisiae deletion strains, locus YGR052W, strain FMP48, stronger effect = lower value",1.12
same,normalized growth,"S. cerevisiae deletion strains, locus YGR092W, strain DBF2, stronger effect = lower value",0.984
same,normalized growth,[2],0.829 (active)
same,normalized growth,"S. cerevisiae deletion strains, locus YHR079C, strain IRE1, stronger effect = lower value",0.97
same,normalized growth,"S. cerevisiae deletion strains, locus YHR082C, strain KSP1, stronger effect = lower value",1.02
same,normalized growth,"S. cerevisiae deletion strains, locus YHR205W, strain SCH9, stronger effect = lower value",0.969
same,normalized growth,"S. cerevisiae deletion strains, locus YIL147C, strain SLN1, stronger effect = lower value",0.985
same,normalized growth,"S. cerevisiae deletion strains, locus YJL095W, strain BCK1, stronger effect = lower value",0.911
same,normalized growth,"S. cerevisiae deletion strains, locus YJL128C, strain PBS2, stronger effect = lower value",0.905
same,normalized growth,"S. cerevisiae deletion strains, locus YJL157C, strain FAR1, stronger effect = lower value",1.01
same,normalized growth,"S. cerevisiae deletion strains, locus YJR016C, strain ILV3, stronger effect = lower value",0.982
same,normalized growth,"S. cerevisiae deletion strains, locus YJR066W, strain TOR1 (second series), stronger effect = lower value",0.977
same,normalized growth,"S. cerevisiae deletion strains, locus YJR066W, strain TOR1, stronger effect = lower value",0.995
same,normalized growth,"S. cerevisiae deletion strains, locus YKL048C, strain ELM1, stronger effect = lower value",0.963
same,normalized growth,"S. cerevisiae deletion strains, locus YKL067W, strain YNK1, stronger effect = lower value",0.994
same,normalized growth,"S. cerevisiae deletion strains, locus YKL101W, strain HSL1, stronger effect = lower value",0.981
same,normalized growth,"S. cerevisiae deletion strains, locus YKL193C, strain SDS22, stronger effect = lower value",0.998
same,normalized growth,"S. cerevisiae deletion strains, locus YKL203C, strain TOR2, stronger effect = lower value",1.07
same,normalized growth,"S. cerevisiae deletion strains, locus YLR113W, strain HOG1, stronger effect = lower value",1
same,normalized growth,"S. cerevisiae deletion strains, locus YLR133W, strain CKI1, stronger effect = lower value",0.982
same,normalized growth,"S. cerevisiae deletion strains, locus YLR403W, strain SFP1, stronger effect = lower value",1.01
same,normalized growth,"S. cerevisiae deletion strains, locus YML070W, strain DAK1, stronger effect = lower value",1
same,normalized growth,"S. cerevisiae deletion strains, locus YMR001C, strain CDC5, stronger effect = lower value",0.988
same,normalized growth,"S. cerevisiae deletion strains, locus YMR205C, strain PFK2 (second series), stronger effect = lower value",0.994
same,normalized growth,"S. cerevisiae deletion strains, locus YMR277W, strain FCP1, stronger effect = lower value",0.989
same,normalized growth,"S. cerevisiae deletion strains, locus YNL006W, strain LST8, stronger effect = lower value",0.99
same,normalized growth,"S. cerevisiae deletion strains, locus YNL020C, strain ARK1, stronger effect = lower value",0.974
same,normalized growth,"S. cerevisiae deletion strains, locus YNL161W, strain CBK1, stronger effect = lower value",0.98
same,normalized growth,"S. cerevisiae deletion strains, locus YNL183C, strain NPR1, stronger effect = lower value",0.996
same,normalized growth,"S. cerevisiae deletion strains, locus YNL207W, strain RIO2, stronger effect = lower value",1
same,normalized growth,"S. cerevisiae deletion strains, locus YNL222W, strain SSU72, stronger effect = lower value",0.984
same,normalized growth,"S. cerevisiae deletion strains, locus YNL307C, strain MCK1 (second series), stronger effect = lower value",0.96
same,normalized growth,"S. cerevisiae deletion strains, locus YOL078W, strain AVO1, stronger effect = lower value",0.994
same,normalized growth,"S. cerevisiae deletion strains, locus YOL136C, strain PFK27, stronger effect = lower value",0.988
same,normalized growth,"S. cerevisiae deletion strains, locus YOR061W, strain CKA2, stronger effect = lower value",1
same,normalized growth,"S. cerevisiae deletion strains, locus YOR119C, strain RIO1, stronger effect = lower value",1.14
same,normalized growth,"S. cerevisiae deletion strains, locus YOR231W, strain MKK1, stronger effect = lower value",0.992
same,normalized growth,"S. cerevisiae deletion strains, locus YOR329C, strain SCD5, stronger effect = lower value",0.986
same,normalized growth,"S. cerevisiae deletion strains, locus YPL031C, strain PHO85, stronger effect = lower value",1.03
same,normalized growth,"S. cerevisiae deletion strains, locus YPL153C, strain RAD53, stronger effect = lower value",1.03
same,normalized growth,"S. cerevisiae deletion strains, locus YPL204W, strain HRR25, stronger effect = lower value",1.04
same,normalized growth,"S. cerevisiae deletion strains, locus YPL209C, strain IPL1, stronger effect = lower value",0.99
same,normalized growth,"S. cerevisiae deletion strains, locus YPL256C, strain CLN2, stronger effect = lower value",0.979
same,normalized growth,"S. cerevisiae deletion strains, locus YPR025C, strain CCL1, stronger effect = lower value",0.986
same,normalized growth,"S. cerevisiae deletion strains, locus YPR106W, strain ISR1, stronger effect = lower value",0.982
same,normalized growth,"S. cerevisiae deletion strains, locus YPR111W, strain DBF20, stronger effect = lower value",0.969
same,normalized growth,"S. cerevisiae deletion strains, strain NNK1, stronger effect = lower value",0.983
same,normalized growth,"S. cerevisiae deletion strains, strain TSCII, stronger effect = lower value",0.988
O=S(=O)(O)C1CCNCC1,normalized growth,"S. cerevisiae deletion strains, locus YAL040C, strain CLN3, stronger effect = lower value",0.981
same,normalized growth,"S. cerevisiae deletion strains, locus YCL061C, strain MRC1 (second series), stronger effect = lower value",1
same,normalized growth,"S. cerevisiae deletion strains, locus YDR363W, strain ESC2, stronger effect = lower value",0.943
same,normalized growth,"S. cerevisiae deletion strains, locus YER002W, strain NOP16, stronger effect = lower value",1
same,normalized growth,[3],1.01
same,normalized growth,[4],0.997
same,normalized growth,[5],0.991
same,normalized growth,[6],1.02
same,normalized growth,"S. cerevisiae deletion strains, locus YNL175C, strain NOP13, stronger effect = lower value",0.995
same,normalized growth,"S. cerevisiae deletion strains, locus YNL197C, strain WHI3, stronger effect = lower value",0.995
same,normalized growth,"S. cerevisiae deletion strains, locus YNL224C, strain SQS1, stronger effect = lower value",0.995
same,normalized growth,"S. cerevisiae deletion strains, locus YOR083W, strain WHI5 (second series), stronger effect = lower value",0.993
same,normalized growth,[7],1
CN1CCN(C=Nc2ncc(C(F)(F)F)cc2Cl)CC1,normalized growth,"S. cerevisiae deletion strains, locus YAL013W, strain DEP1, stronger effect = lower value",0.986
same,normalized growth,"S. cerevisiae deletion strains, locus YBR229C, strain ROT2, stronger effect = lower value",1.02
same,normalized growth,[1],0.946
same,normalized growth,"S. cerevisiae deletion strains, locus YDR150W, strain NUM1, stronger effect = lower value",0.974
same,normalized growth,"S. cerevisiae deletion strains, locus YEL061C, strain CIN8, stronger effect = lower value",1.01
same,normalized growth,"S. cerevisiae deletion strains, locus YGR078C, strain PAC10, stronger effect = lower value",0.984
same,normalized growth,[2],0.957
same,normalized growth,"S. cerevisiae deletion strains, locus YHR087W, strain rtc3, stronger effect = lower value",1.07
same,normalized growth,"S. cerevisiae deletion strains, locus YJL187C, strain SWE1, stronger effect = lower value",1
same,normalized growth,"S. cerevisiae deletion strains, locus YJR043C, strain POL32, stronger effect = lower value",0.996
same,normalized growth,[3],0.989
same,normalized growth,"S. cerevisiae deletion strains, locus YLR039C, strain RIC1, stronger effect = lower value",0.976
same,normalized growth,"S. cerevisiae deletion strains, locus YLR058C, strain SHM2 (second series), stronger effect = lower value",0.996
same,normalized growth,"S. cerevisiae deletion strains, locus YLR085C, strain ARP6, stronger effect = lower value",0.949
same,normalized growth,"S. cerevisiae deletion strains, locus YLR262C, strain YPT6, stronger effect = lower value",0.995
same,normalized growth,"S. cerevisiae deletion strains, locus YML094W, strain GIM5, stronger effect = lower value",1.01
same,normalized growth,"S. cerevisiae deletion strains, locus YMR219W, strain ESC1, stronger effect = lower value",1
same,normalized growth,[4],0.999
same,normalized growth,[5],1.01
same,normalized growth,[6],0.991
same,normalized growth,"S. cerevisiae deletion strains, locus YNL298W, strain CLA4 (second series), stronger effect = lower value",0.975
same,normalized growth,"S. cerevisiae deletion strains, locus YNL322C, strain KRE1, stronger effect = lower value",0.978
same,normalized growth,"S. cerevisiae deletion strains, locus YNR030W, strain Alg12, stronger effect = lower value",1.02
same,normalized growth,"S. cerevisiae deletion strains, locus YOL006C, strain TOP1, stronger effect = lower value",0.988
same,normalized growth,"S. cerevisiae deletion strains, locus YPL055C, strain LGE1, stronger effect = lower value",1.04
same,normalized growth,[7],0.994
same,normalized growth,"S. cerevisiae deletion strains, locus YPR135W, strain CTF4, stronger effect = lower value",0.927
same,normalized growth,"S. cerevisiae strains, strain wild type, stronger effect = lower value",0.991
